Source: PubChem BioAssay
KB-V1 MDR tox – kills drug-selected multidrug resistant KB-V1 cells; KB-V1 MDR cells viability, CellTiter-Glo, 72 h; Potency, µM (doses to about 46.1 µM), actives largely listed as cytotoxic; 400,000 tested, 3.4% active; further: potency means the concentration at half of the fitted maximal effect; nearly all actives have a fitted effect of over 60% in size
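Compound-treated KB-V1 multidrug-resistant cells, 72 h, 37 degrees C; viability by CellTiter-Glo. Fitted qHTS curves give the values.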
Nrf2 block – blocks Nrf2 signaling | A549 ARE-Fluc reporter, luciferase luminescence, 18-24 h | Potency, µM (titrated, usually from 46 µM), without a hit: at the top dose activity change, negative = inhibition, most hits filed as inhibitors | 360,000 tested, 2.1% active; further: potency means the concentration at half of the fitted maximal effect; nearly all actives have a fitted effect of over 60% in size
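Two sequential reads on A549 ARE_Fluc cells exposed to compound for 18-24 h: a CellTiter-Fluor fluorescence read for viability, then a luciferase luminescence read for Nrf2/ARE activity.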
KB-3-1 cytotox – kills parental KB-3-1 adenocarcinoma cells | KB-3-1 viability, CellTiter-Glo ATP luminescence, 72 h | Potency, µM (series often up to 46.1 µM), hits mostly cytotoxic | 400,000 tested, 1.4% active | AID 1347075; further: potency means the concentration at half of the fitted maximal effect; nearly all actives have a fitted effect of over 60% in size
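KB-3-1 parental drug-naive adenocarcinoma cells in DMEM/10% FBS, incubated 72 h at 37 C with pin-transferred compounds across a concentration series. Viability by CellTiter-Glo luminescence; concentration-response curves fitted after normalization.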
A549 tox – counter-screen for Nrf2 inhibitors: cytotoxicity in A549 cells. Potency, µM (top dose mostly 46 µM), for inactives: top-dose activity change, negative = cytotoxicity, usual class: inhibitors. A549 ARE-Fluc cells, CellTiter-Fluor viability, 18-24 h. AID 504648. 390,000 tested, 0.16% active; further: potency means the concentration at half of the fitted maximal effect
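A549 ARE_Fluc cells in 5% FBS OPTI-MEM were exposed to compounds in concentration-response for 18-24 h at 37 deg C. Viability was read by CellTiter-Fluor fluorescence (Ex 405/Em 525) after 30 min, before the luciferase read.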
Giardia killer – kills Giardia lamblia | Giardia lamblia trophozoite viability | activity change, % at 7.66 µM, hits read low | 340,000 tested, 0.15% active | AID 540267; in the data active means activity change below about -80%; inconclusive means between about -30% and that limit;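 further: parasites exposed to compound for two days anaerobically before the ATP read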
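Luminescent ATP signal served as the viability read-out, measured 15-30 min after adding ATP detection reagent to trophozoites that had been incubated with compounds for 48 hrs at 37 deg C anaerobically at 100 cells/well.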
PI4K2A block – blocks human PI4K2A kinase activity | Q9BTU6 | activity change, negative = inhibition, % at 76.9 µM | 420,000 tested, 0.13% active | purified PI4K2A, ADP-Glo luminescence, 1 h; hits give low values | AID 1346378; in the data active means activity change below about -50%; inconclusive means mostly about -30% to -49%;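 further: -100% = wells without enzyme as full effect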
Target sequence (Q9BTU6 whole entry, looked up): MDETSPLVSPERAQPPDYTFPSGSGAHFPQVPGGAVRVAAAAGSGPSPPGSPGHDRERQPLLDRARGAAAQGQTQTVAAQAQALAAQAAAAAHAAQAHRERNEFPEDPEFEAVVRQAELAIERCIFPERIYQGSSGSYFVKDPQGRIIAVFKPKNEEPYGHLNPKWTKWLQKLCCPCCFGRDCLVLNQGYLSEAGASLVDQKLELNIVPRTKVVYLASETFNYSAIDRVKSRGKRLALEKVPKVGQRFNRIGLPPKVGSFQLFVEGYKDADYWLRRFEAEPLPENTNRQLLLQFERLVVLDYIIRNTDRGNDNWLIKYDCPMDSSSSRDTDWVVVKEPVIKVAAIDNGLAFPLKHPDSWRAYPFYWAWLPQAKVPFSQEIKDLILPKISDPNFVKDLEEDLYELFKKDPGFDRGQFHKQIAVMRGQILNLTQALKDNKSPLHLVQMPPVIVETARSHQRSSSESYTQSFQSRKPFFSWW
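Compounds are screened against recombinant PI4K2A using PI as substrate and ATP, the latter dispensed at 300 microM. Reactions run one hour at ambient temperature before ADP-Glo detection; full inhibition defined by wells lacking enzyme.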
The depositor's hits bear a star; i = inactive; ? = inconclusive; . = no result shown; ! = a repeat was not active. Rows were chosen to be rich in hits. Some 5.7% of all compounds tested hit in one or more screens of this group. Unless noted, the call rests on the fitted dose curve; in most records, active means well fitted curve in the direction sought with a large enough effect; inconclusive means small, poorly fitted or top-dose-only effect, or another doubt; inactive means no such curve, though single readings can be large; an effect the other way counts as inactive or inconclusive. Unless noted, on the % scale 0 is the no-effect control and ±100 the full control effect.

SMILES	KB-V1 MDR tox	Nrf2 block	KB-3-1 cytotox	A549 tox	Giardia killer	PI4K2A block
O=C(CSc1nc2ccccc2c(=O)[nH]1)c1ccc(O)c(O)c1	18.4µM*	9.4%	?	0.1%	-3.6	0.6
CN1c2ccccc2C(C)(C)C12C=Cc1cc(O)ccc1O2 (stereo not given)	?	20.6µM*	i	?	3.7	-2.1
CCC(Sc1nnnn1-c1ccccc1)C(=O)NC(C)c1ccccc1 (stereo not given)	5.8µM*	.	i	-15.7%	5.7	2.4
O=C(NCc1nnc2c3ccccc3c(-c3ccccc3)nn12)c1ccc(Cl)cc1	?	20.6µM*	i	?	16.0	-1.3
Cc1cccc(Cn2cc(COC(=O)NCCc3ccccc3)nn2)c1	.	.	.	.	.	1.9
CC(C)c1nnc(NC(=O)Cc2ccccc2[N+](=O)[O-])s1	23.1µM*	9.9%	i	1.2%	-0.8	4.7
Cc1ccnc(NC(=O)c2ccc(Cl)c(NC(=O)c3ccccc3C)c2)c1	i	-16.1%	i	-2.7%	-2.7	3.5
CCOC(=O)c1ccc(NC(=O)c2nc[nH]c2C(=O)N[C@@H](Cc2ccccc2)C(=O)OC(C)(C)C)cc1	i	?	13µM*	-4.0%	-15.5	-2.1
Clc1ccc(CON/C=N/c2ncnc3sccc23)cc1	?	20.6µM*	i	-10.8%	-13.5	0.5
O=S(=O)(Nc1cc(Sc2ncn[nH]2)c(O)c2ccccc12)c1ccccc1	i	?	i	?	-17.4	-63.6*
Cc1ccc2cc3c(N)[nH]nc3nc2c1	18.4µM*	7.3%	i	-3.5%	-27.1	-3.9
c1ccc(-c2cc(-c3nnc4sc(Cc5cccs5)nn34)[nH]n2)cc1	.	.	.	.	.	-17.5
N#Cc1nc(Nc2cc(Cl)cc(Cl)c2)nc(NC2CCCC2)n1	.	?	.	-27.3%	.	.
Cc1cccc(S(=O)(=O)Nc2cccc3c2C(=O)c2ccccc2-3)c1	i	18.4µM*	i	-29.0%	6.8	0.8
Cc1ccc(NC(=O)CN2C(=O)COc3ccc(C)cc32)nc1	14.6µM*	-11.1%	i	-3.4%	-8.2	9.2
CCn1c(=O)c2cc(S(=O)(=O)NCc3ccccc3)ccc2n(CC)c1=O	14.6µM*	-12.0%	i	-14.5%	10.5	5.8
COc1ccc(CCNc2ncnc3cc(OC)c(OC)cc23)cc1OC	20.6µM*	20.6µM*	i	-1.8%	10.6	-0.7
Cc1cccc(CS(=O)(=O)c2ncc(Cl)c(C(=O)Nc3c(C)cccc3C)n2)c1	?	14.6µM*	?	?	-16.5	-5.3
COc1cc(CNCc2ccccc2)cc(Cl)c1OC	i	3.6%	i	0.7%	10.0	-1.4
COc1ccc(-c2cc(-c3ccccc3)nc(N)n2)c(O)c1	20.6µM*	3.3%	?	-2.7%	-5.4	11.7
CCOc1ccc(-c2cc3cc(OC)c(OC)cc3c(C)n2)cc1	i	-0.9%	i	8.4%	6.4	-2.2
COc1ccc(-c2nnn(CC(=O)N3CCN(c4ccc(F)cc4)CC3)n2)cc1	i	11.4%	i	2.3%	10.1	-19.4
O=c1[nH]c(/C=C/c2cccc3ccccc23)nc2ccccc12	i	-27.8%	i	1.8%	-6.6	-1.8
Cn1c(N2CCN(S(=O)(=O)c3ccc(Cl)cc3)CC2)nc2ccccc21	16.4µM*	?	i	-0.1%	-10.7	0.5
O=C(Nc1nnc(-c2ccccc2)s1)C1CCCN(C(=O)c2ccoc2)C1 (stereo not given)	i	2.8%	i	0.0%	6.4	.
SMILES	KB-V1 MDR tox	Nrf2 block	KB-3-1 cytotox	A549 tox	Giardia killer	PI4K2A block
O=C(Nc1ncc([N+](=O)[O-])s1)c1ccc2c(c1)OCO2	?	?	23.1µM*	?	-95.5*	?
CC(C)(C)c1ccc(-c2nnc(SCCC#N)n2C2CCCC2)cc1	?	20.6µM*	?	?	12.6	5.4
Cc1cc(OCC(=O)Nc2cc(S(=O)(=O)N3CCOCC3)ccc2N2CCCC2)ccc1C(C)C	7.31µM*	16.4µM*	i	-21.5%	7.8	0.1
CN1CCN(c2ccc(S(=O)(=O)N3CCCCC3)cc2NC(=O)c2ccc3ccccc3c2)CC1	10.3µM*	-9.7%	?	-3.0%	0.6	1.7
COc1cc(NC(=O)c2ccc3c(c2)OCO3)c2ncccc2c1	i	-5.1%	i	-0.9%	0.4	5.6
Cc1cc(C)c2c(=O)[nH]c(=O)n(Cc3ccccc3)c2n1	13µM*	-18.5%	i	10.7%	-14.5	0.4
COc1ccc(C2=C(C=C(C#N)C#N)C(c3ccccc3C)c3ccccc3O2)cc1OC (stereo not given)	14.6µM*	?	i	?	9.5	-0.3
CCOC(=O)c1ccc(NC(=O)c2nn(C)c3c2COc2ccccc2-3)cc1	.	?	.	7.6%	.	2.8
CCOC(=O)N/N=C/c1ccc(N(CC)CC)cc1O	?	8.1%	20.6µM*	-5.0%	-3.9	-6.9
COC(=O)[C@]12C[C@H](CC(=O)NCc3ccc(C)o3)C(=O)N(CCC3=CCCCC3)C1=C[C@H](C(C)C)O[C@@H]2C1CC1	.	.	.	.	.	4.1
Cc1ccc(COc2ccsc2C(=O)O)cc1	i	-5.6%	i	-6.7%	-15.6	-1.3
CCn1c2ccccc2c2cc(NC(=O)COC(=O)c3ccc(F)cc3Cl)ccc21	.	.	.	.	.	2.9
Cc1ccc(-c2nnc(-c3cccc(NC(=O)c4cccs4)c3)o2)cc1	11.6µM*	?	i	-23.1%	-17.6	-3.5
O=C1NC(=O)C2(CCc3ccccc32)N1 (stereo not given)	i	-11.0%	i	-5.9%	2.8	-0.2
O=C(Nc1ccc2c(c1)Cc1ccccc1-2)NC1CCCCN(Cc2cccc(Cl)c2)C1=O (stereo not given)	.	.	.	.	.	3.2
Cc1cc(C)nc(Sc2nc(C)nc3c2oc2ccccc23)n1	?	-6.0%	20.6µM*	-1.1%	1.9	2.0
CCOc1ccc(-n2c(SCC(=O)NCc3ccco3)nc3ccccc3c2=O)cc1	i	-12.9%	i	0.2%	-8.0	-3.8
O=S(=O)(Nc1ccc(Cc2ccncc2)cc1)c1ccc(Cl)c(Cl)c1	5.8µM*	.	?	?	-13.3	-1.3
Cc1nc(-c2ccc(C)c(N3CCN(C(=O)Nc4cccc(Cl)c4C)CC3)c2)no1	i	.	i	-10.3%	.	-2.7
O=c1c2ccccc2nnn1CSc1ccc2ccccc2n1	23.1µM*	24.0%	i	7.8%	-4.0	-0.6
COc1cc(-c2nc3ccccn3c2/N=C/c2cc(OC)c(OC)c(OC)c2)ccc1O	i	-3.2%	i	-0.2%	10.4	-3.2
